# Assay results taken from paper PMC5540273 (PLoS ONE, 2017).
# How the values were obtained:
# Conditions in all cases: concentration: 1 μM,replicates: in singlicate; n = 1
# MLK1 = tested on: T1, MLK1
# T1 construct: gene MAP3K9
# MLK2 = tested on: MLK2
# MLK3 = tested on: MLK3
# MRCKA = tested on: MRCKA
# MRCKB = tested on: T2, MRCKB
# T2 construct: gene CDC42BPB
# MST1R = tested on: MST1R
# MST1 = tested on: T3, MST1
# T3 construct: gene STK4
# MST2 = tested on: T4, MST2
# T4 construct: gene STK3
# MST3 = tested on: T5, MST3
# T5 construct: gene STK24
# MST4 = tested on: MST4
# MTOR = tested on: MTOR
# MUSK = tested on: MUSK
# MYLK2 = tested on: MYLK2
# MYLK4 = tested on: MYLK4
# MYLK = tested on: MYLK
# MYO3A = tested on: MYO3A
# MYO3B = tested on: MYO3B
# NDR1 = tested on: T6, NDR1
# T6 construct: gene STK38
# NDR2 = tested on: NDR2
# NEK10 = tested on: NEK10
# 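Further: KINOMEscan kinase panel screen.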
SMILES,%Inh (MLK1) [%],%Inh (MLK2) [%],%Inh (MLK3) [%],%Inh (MRCKA) [%],%Inh (MRCKB) [%],%Inh (MST1R) [%],%Inh (MST1) [%],%Inh (MST2) [%],%Inh (MST3) [%],%Inh (MST4) [%],%Inh (MTOR) [%],%Inh (MUSK) [%],%Inh (MYLK2) [%],%Inh (MYLK4) [%],%Inh (MYLK) [%],%Inh (MYO3A) [%],%Inh (MYO3B) [%],%Inh (NDR1) [%],%Inh (NDR2) [%],%Inh (NEK10) [%]
Cl.Oc1cc(-c2nc(-c3ccccc3)[nH]c2-c2ccncc2)ccc1Cl [SB-386023],0,0,3,0,0,22,0,27,0,9,0,0,0,11,0,27,0,10,0,0
Cc1cc(C(=O)Nc2ccc(Oc3ccc4nc(NC(=O)C5CC5)cn4n3)cc2)nn1-c1ccccc1,20,43,4,28,0,0,13,0,0,0,9,59,0,5,9,0,21,8,3,0
CCn1c(-c2nonc2N)nc2c(C#CC(C)(C)O)nc(OCCN)cc21.Cl.Cl [GSK902056],0,0,0,3,0,43,0,0,0,0,13,20,33,6,4,0,0,31,16,6
CN(C)CC(O)COc1ccc(Nc2nccc(-c3cnn4nc(N5CCOCC5)ccc34)n2)cc1 (centres unmarked) [GW767488],0,18,18,0,3,16,0,0,0,46,6,0,38,46,48,33,0,49,0,80
Cl.Cl.NC[C@H](CC1CCCCC1)NC(=O)c1cc(Br)c(-c2ccnc3[nH]ccc23)s1 [GSK1581427],0,0,0,86,99.4,11,0,0,0,10,6,3,19,99.7,40,0,0,95.1,82,0
Cl.Cl.Nc1nc(-c2ccc3c(N)n[nH]c3c2)cc(N2CCCC(NC(=O)c3ccccc3)C2)n1 (centres unmarked) [GSK2286775],0,0,0,2,0,35,0,8,12,2,39,0,0,27,11,22,0,20,0,16
Cc1n[nH]c2ccc(-c3cc(OC[C@@H](N)Cc4ccccc4)cnc3-c3ccoc3)cc12.O=C(O)C(F)(F)F.O=C(O)C(F)(F)F [GSK507358],0,0,0,28,15,33,2,33,17,65,1,6,25,15,14,80,28,14,16,5
Cc1ccc2c(-c3ccncc3)c(-c3ccc(F)cc3)nn2c1.Cl [GW461484],10,0,0,5,0,38,5,7,2,0,9,0,17,3,13,0,7,29,0,9
CCN(CC)CCOc1ccc(Nc2ncc3cc(-c4c(Cl)cccc4Cl)c(=O)n(C)c3n2)cc1 [SB-601273],87,71,75,83,76,93,57,58,80,83,43,51,98.4,26,29,61,38,32,71,12
Cl.Cl.NC[C@H](Cc1ccc(C(F)(F)F)cc1)NC(=O)c1cc(Br)c(-c2ccnc3[nH]ccc23)s1 [GSK1487252],4,0,0,43,97.7,44,0,0,13,17,11,0,25,45,55,2,9,93.3,41,16
C[C@H]1Oc2cc(cnc2N)-c2c(nn(C)c2C#N)CN(C)C(=O)c2ccc(F)cc21,13,0,23,0,16,0,19,19,4,0,0,11,18,10,10,10,17,31,25,19
Cc1occc1-c1nc(N)c(OC[C@@H](N)Cc2c[nH]c3ccccc23)cc1-c1cc2c(C)n[nH]c2cn1 [GSK1660450],29,0,22,78,97.6,0,96.8,78,91.2,94.9,15,9,29,9,37,69,28,11,0,6
C[C@@H]1CCN(C(=O)CC#N)C[C@@H]1N(C)c1ncnc2[nH]ccc12,0,0,3,0,0,0,3,0,100,0,51,11,6,4,0,8,0,0,12,0
